PubChem BioAssay AID734 (The Scripps Research Institute Molecular Screening Center, 2007)
Hit rate of the full screen: of about 5,100 compounds, fewer than 10 were called active. A selection follows. A number with no mark means an inactive call.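 How the source made its calls: active means inhibition above the mean inhibition over all tested compounds plus 3 SD (cut at about 75% in these data); inactive means the rest.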

The compounds below were run against Collagenase 3 (Homo sapiens) (UniProt P45452) (assay: MMP13 inhibitors among fluorescent compounds, confirmation, biochemical, possible fluorescent artifacts, delta fluorescence (AID 734;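 further: 0% = DMSO only wells and 100% = 8 µM reference MMP13 inhibitor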)). Conditions: MMP13 fTHP FRET cleavage, delta fluorescence 4 h; active compounds read high;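 each compound tested at 4 µM nominal in triplicate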.

Row | SMILES | inhibition
1 | COc1cc(OC)cc(-c2nnc(Nc3nc4c(F)cccc4s3)o2)c1 | 95.7% (active)
2 | CCCCN(CC)CCNC(=O)c1cc2c(=O)n(C)c3ccccc3c2n1C | 9.76%
3 | Cn1c(=O)c2nc(-c3ccccc3)oc2c2ccccc21 | 6.54%
4 | Nc1c(C(=O)NCCN2CCOCC2)c2nc3ccccc3nc2n1-c1ccc2c(c1)OCO2 | 4.11%
5 | Cc1nn(-c2ccccc2)c2sc(-c3n[nH]c(=S)o3)cc12 | 75.6% (active)
6 | COc1cc2ccccc2cc1C(=O)OCC(=O)N1CCOCC1 | 6.42%
7 | CCCc1cc(=O)oc2cc(C)c3c(C)coc3c12 | -8.56%
8 | NC(=O)C1CCCN(S(=O)(=O)c2ccc(Br)cc2)C1 (stereo unspecified) | 4.17%
9 | OCc1ccccc1OCCOc1ccc(Cl)c2cccnc12 | 6.18%
10 | CCCn1c(=N)c(C(=O)NCC2CCCO2)cc2c(=O)n3cccc(C)c3nc21 (stereo unspecified) | 0.11%
11 | O=S(=O)(c1ccccc1C(F)(F)F)N1CCOCC1 | 6.08%
12 | Nc1nc2n(n1)C(c1ccco1)CC(c1ccc(F)cc1)N2 (stereo unspecified) | 1.34%
13 | CCOC(=O)CSc1nc(-c2ccc3c(c2)OCO3)ccc1C#N | 86.3% (active)
14 | O=C(Nc1ccc(-c2nc3cccnc3s2)cc1)c1ccco1 | 4.83%
15 | COc1cccc(NC(=O)CSc2nnc(Cc3cccn3C)n2-c2ccc(F)cc2)c1 | 1.13%
16 | COc1ccc(C(=O)NCc2nnc(SC)n2C2CCCCC2)cc1 | -1.48%
17 | Cc1nc2c(C(=O)O)cnn2c(C)c1Cc1ccccc1F | 5.94%
18 | COC(=O)c1ccc(Sc2ccc(C)cc2)c(N)c1 | -1.3%
19 | CC(O)Cn1ccccc1=N (stereo unspecified) | 4.32%
20 | CC(C)COc1ccc(-c2nnc(-c3ccco3)o2)cc1 | 3.48%
21 | Cc1cc(N2CCOCC2)nc2ccc(NC(=O)CCC(=O)N3CCCC(C)C3)cc12 (stereo unspecified) | 2.6%
22 | COc1cc(OC)cc(-c2cc3nc(C)c(CCC(=O)NC(C)CCc4ccco4)c(C)n3n2)c1 (stereo unspecified) | -0.26%
23 | CC(=O)Nc1nonc1-c1nc2ccccc2n1Cc1nnc(C)o1 | 4.74%
24 | COc1ccc(-c2noc(CCC(=O)NCc3cccnc3)n2)cc1 | -0.6%
25 | CCOC(=O)c1cc2c(=O)n3ccccc3nc2n(C(C)C)c1=NC(=O)c1ccncc1 | -11.4%
26 | CCOc1ccc(-c2cc(C(=O)NCCCN3CCN(CC)CC3)c3ccccc3n2)cc1 | -9.76%
